The values that follow come from PubChem BioAssay AID1463 (National Center for Advancing Translational Sciences (NCATS), 2008).

The structures appear in SMILES notation. About 2,600 (0.93%) of roughly 280,000 compounds were called active. Inconclusive results (about 8%) are left out. Only a selection was taken, and actives are over-represented in it overall. Unmarked numbers belong to inactive results. Calls follow the shape of the dose curve; as a rule, active = well fitted curve in the direction sought with a large enough effect; inconclusive = small, poorly fitted or top-dose-only effect; inactive = flat fitted curve, though single readings scatter.
% is scaled to controls: 0 for no effect and ±100 for the full control effect; potency is read from the fitted curve at half-maximal effect; tags tell the direction and shape of the fitted curve or compound fluorescence and quenching.

The nature of the assay: Counterscreen qHTS for Inhibitors of Tau Fibril Formation, Fluorescence Polarization. Also: nearly all actives have a fitted effect of over 55% in size. The note with it: tau K18 P301L (four-repeat tau fragment) Alexa594 fluorescence, heparin fibrillization; series mostly up to 57.7 µM; activity change, negative = decrease: at the top concentration. The method, boiled down:
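Human K18 P301L tau (15 uM unlabeled plus 0.24 uM Alexa 594-labeled, final) in 100 mM sodium acetate pH 7 was mixed with compound and 20 uM heparin and incubated 6 hr at 37 C.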
Background: A counterscreen serves to expose hits that act by an unwanted route or on another target.
Turning to `COc1ccc(N2CCN(S(=O)(=O)c3ccc(-c4coc(C)n4)cc3)CC2)cc1`, the “activity change, negative = decrease” value is -25.9%.

Regarding `Cc1cc2c(cc1S(=O)(=O)CCC(=O)Nc1ccc(OC(F)(F)F)cc1)OCC(=O)N2`, the “activity change, negative = decrease” value was -24.4%.

Regarding `O=C(Nc1ccc(-c2csc(Nc3cccc(C(F)(F)F)c3)n2)cc1)c1cccc(C(F)(F)F)c1`, the Potency is 5.01 µM [quencher] (active).

Turning to `O=C(NC1CC1)c1ccc2c(c1)NC(=O)c1ccccc1S2`, the “activity change, negative = decrease” value is -16.6%.

`CCOc1cc(CNC(=O)c2sc3ncnc(N(C)C4CCCCC4)c3c2C)ccc1OC`: the “activity change, negative = decrease” value was -2.89%.

As for `COc1ccc(CCNC(=O)c2ccc3c(c2)sc2nc(-c4ccc(C)cc4)cn23)cc1OC`, the “activity change, negative = decrease” value was 12.4%.

For `Cc1cc(/C=N/NC(=O)c2cccnc2)c(C)n1CC(C)C`, the “activity change, negative = decrease” value is -4.42%.

With `Cc1ccc(CSc2nc3cccnc3n2Cc2ccc(C(=O)NC3CC3)cc2)cc1`, the “activity change, negative = decrease” value was 2.64%.

As for `COc1ccccc1Nc1c2c(nc3ccc(NC(=O)/C=C/c4cc(OC)c(OC)c(OC)c4)cc13)CCCC2`, the Potency was 10 µM [quencher] (active).

In the case of `Fc1ccc(CSc2nc(NCc3ccccc3)c3ccccc3n2)cc1`, the “activity change, negative = decrease” value is -11.1%.

With `O=[N+]([O-])c1cc(Cl)cc(/C=N/NC(=S)Nc2cc(S(=O)(=O)N3CCOCC3)ccc2Cl)c1O`, the Potency is 8.91 µM [quencher] (active).

Turning to `CSc1nc(-c2ccccc2Cl)nc2c1Cc1c(CO)cnc(C)c1O2`, the “activity change, negative = decrease” value was 2.81%.

Turning to `CCOc1cccc(NC(=O)CC#N)c1`, the “activity change, negative = decrease” value is -0.295%.

For `CCN(CC)C(=O)CSc1nc2cc3c(cc2c(=O)n1CCCC(=O)NCc1ccc2c(c1)OCO2)OCO3`, the “activity change, negative = decrease” value is 0.813%.

Turning to `COc1cccc(/C=N/Nc2cc(C)nc(-c3ccccc3O)n2)c1O`, the Potency is 8.91 µM [quencher] (active).

For the molecule `O=C(CCCN1C(=O)/C(=C\c2ccco2)SC1=S)Nc1cccc2ccccc12`, the “activity change, negative = decrease” value was -27.4%.

In the case of `Cc1cc2c(cc1C)C(c1cccc(OC(C)C)c1)CC(=O)N2` (stereo unspecified), the “activity change, negative = decrease” value is -7.01%.

Regarding `CCN(CC)CC(=O)c1c[nH]c2ccc(OC)cc12`, the “activity change, negative = decrease” value was -29.7%.

Turning to `Cc1nn(CC(=O)NCCc2ccccc2)c(=O)c2c1sc1ccccc12`, the “activity change, negative = decrease” value was 8.41%.

`COc1ccc(C2Sc3ccccc3NC3=C2C(=O)c2ccccc23)c(OC)c1OC` (stereo unspecified): the Potency was 6.31 µM [quencher] (active).

Turning to `O=C(Cn1cc(SCc2ccccc2)c2ccccc21)N1CCCCC1`, the “activity change, negative = decrease” value was -27.8%.

With `COc1cccc2sc(Nc3nc(C)c(C(C)=O)s3)nc12`, the “activity change, negative = decrease” value is -19.8%.

For `O=[N+]([O-])c1ccc(N2CCN(c3ccc(O)cc3)CC2)c(Cl)c1`, the Potency is 14.1 µM [quencher] (active).

In the case of `COc1ccc(-c2c(C)cc3oc(=O)cc(-c4ccccc4)c3c2C)cc1OC`, the “activity change, negative = decrease” value was -21.6% [at 81.3 µM].

`COc1ccc(OC)c(Nc2nc(-c3ccc(O)c(O)c3)cs2)c1`: the Potency is 14.1 µM [quencher] (active).

In the case of `Cn1c(=O)c2c(nc(NCCc3ccccc3)n2Cc2ccccc2Br)n(C)c1=O`, the “activity change, negative = decrease” value was 0.274%.

For `CC(CCCc1ccccc1)NC(=O)c1nn(-c2ccc(Cl)cc2)nc1CO` (stereo unspecified), the “activity change, negative = decrease” value was -11.8%.

Take `CCOC(=O)C1=C(C)NC(=O)NC1c1ccccc1` (stereo unspecified): the “activity change, negative = decrease” value is -8.84%.

Consider `Nc1ccc(Nc2ccccc2)cc1`, for which the Potency is 14.1 µM [quencher] (active).

`COc1ccc(-c2nc3scc(CCNS(=O)(=O)c4cc(F)ccc4OC)n3n2)cc1OC`: the “activity change, negative = decrease” value was -16.3%.

For `Oc1cc2c(cc1O)CN(C(=S)NCCc1ccc(Cl)cc1)CCC2`, the Potency is 10 µM [quencher] (active).

On to `O=C(N/N=C/c1ccc([N+](=O)[O-])cc1)C(=O)N1CCCC1`, for which the “activity change, negative = decrease” value was 4.17%.

As for `N#C/C(=C/c1ccc(-c2ccccc2[N+](=O)[O-])o1)C(=O)NCCN1CCCCC1`, the “activity change, negative = decrease” value is -11.3%.

Turning to `COc1ccccc1NC(=O)CSC1=Nc2ccccc2C2=NC(CC(=O)NCc3cccs3)C(=O)N12` (stereo unspecified), the “activity change, negative = decrease” value was -7.59%.

For `CCCn1c2ccccc2c2cnn(CC(=O)NCC3CCN(Cc4ccc(C)cc4)CC3)c(=O)c21`, the “activity change, negative = decrease” value was 3.89%.

Take `CCOc1ccc(CNC(=O)Cn2cc3c(n2)-c2c(oc(C(=O)N4CCCC4)c2C)CC3)cc1`: the “activity change, negative = decrease” value was -13.1%.

`COc1ccc(-c2c(C)cc3oc(=O)cc(-c4ccccc4)c3c2C)cc1F`: the “activity change, negative = decrease” value was -24.1% [at 81.3 µM].

Turning to `CCOC(=O)c1csc(NC(=O)Nc2cccc(OC)c2)n1`, the “activity change, negative = decrease” value was -1.36%.

For `CCc1ccc(C2C(C(=O)Nc3ccccc3)=C(C)Nc3c(C(=O)Nc4ccc(C)cc4)cnn32)cc1` (stereo unspecified), the “activity change, negative = decrease” value is -17.3%.

Take `CCOc1ccc2nc(Nc3nc4ccc(NC(C)=O)cc4s3)sc2c1`: the Potency was 15.8 µM [quencher] (active).

Regarding `O=S(=O)(c1ccc2nc(N3CCN(c4cccc(Cl)c4)CC3)ccc2c1)N1CCCCC1`, the “activity change, negative = decrease” value was -10.5%.

Regarding `Cc1ccc(CN2CCc3nc(N4CCN(C)CC4)ncc3C2)cc1`, the “activity change, negative = decrease” value was -1.13%.

Take `COc1cc(/C=N\Nc2nc(-c3cccs3)c(NC(C)=O)s2)ccc1O`: the Potency is 17.8 µM [quencher] (active).

Consider `CCCCNC(=O)CCNC(=O)c1ccc(C(C)(C)C)cc1`, for which the “activity change, negative = decrease” value is -8.92%.

As to `COc1cccc(C(=O)Nc2ccc3nc4n(c(=O)c3c2)CCCCC4)c1`, the “activity change, negative = decrease” value was -19.2%.

Turning to `O=C(CN1CCN(CC(=O)Nc2ccc3c(c2)OCO3)CC1)Nc1ccc(F)cc1`, the “activity change, negative = decrease” value was -2.95%.

As for `COc1ccccc1-c1ccnc2[nH]n(-c3ccccc3)c(=O)c12`, the “activity change, negative = decrease” value was -12.9%.

Take `CN1C(=O)C(CC(=O)Nc2ccccc2)S/C1=N/c1nccs1` (stereo unspecified): the “activity change, negative = decrease” value was -2.38%.

Take `Cc1cc([N+](=O)[O-])ccc1NC(=O)c1ccc(NC(=O)C(C)C)cc1`: the “activity change, negative = decrease” value was -6.04%.

For the molecule `CCOC(=O)c1cccc(NC(=O)Cn2cnc3nc4c(cc3c2=O)CCCC4)c1`, the “activity change, negative = decrease” value is -12.6%.

`Cc1ccc(Nc2ccc3cc(S(=O)(=O)N4CCCCC4)ccc3n2)cc1F`: the Potency was 7.08 µM [quencher] (active).
